# Test results published in PubChem BioAssay AID1494156 (National Center for Advancing Translational Sciences (NCATS), 2020).
# Records with an inconclusive call do not appear. Values without a mark were called inactive. Active and inactive are the calls of the source. Calls come from the whole dose curve.
# Assay: VSV-G qHTS counterscreen for inhibitors of MERS-S pseudo-typed particle cell entry
# Conditions: VSV-G pseudotyped particle cell entry, luciferase counterscreen; series mostly up to 57.1 µM; activity, negative = inhibition: at the top concentration
Structure (SMILES),"activity, negative = inhibition",Potency
CCOc1cc2ncc(C#N)c(Nc3ccc(OCc4ccccn4)c(Cl)c3)c2cc1NC(=O)/C=C/CN(C)C,-3.61% [at 11.2 µM],–
COC(=O)C1=C(C)NC(C)=C(C(=O)OCC(C)C)C1c1ccccc1[N+](=O)[O-] (configuration not stated),–,17.1 µM (active)
Nc1nc(Cl)nc2c1ncn2C1CC(O)C(CO)O1 (configuration not stated),–,9.61 µM (active)
C=CC(=O)Nc1cc(Nc2nccc(-c3cn(C)c4ccccc34)n2)c(OC)cc1N(C)CCN(C)C,–,30.4 µM (active)
C=C1c2c(Cl)ccc(O)c2C(O)=C2C(=O)[C@@]3(O)C(O)=C(C(N)=O)C(=O)[C@@H](N(C)C)[C@@H]3[C@@H](O)[C@H]12,–,19.2 µM (active)
COc1cc([C@@H]2c3cc4c(cc3C(O[C@@H]3O[C@@H]5CO[C@@H](c6cccs6)OC5[C@H](O)[C@H]3O)C3COC(=O)[C@@H]32)OCO4)cc(OC)c1O (some centres not stated),–,0.192 µM (active)
COc1cccc2c1C(=O)c1c(O)c3c(c(O)c1C2=O)C[C@@](O)(C(=O)CO)CC3OC1CC(N2CCOC(OC)C2)C(O)C(C)O1 (some centres not stated),–,0.152 µM (active)
COc1cc2nccc(Oc3ccc(NC(=O)C4(C(=O)Nc5ccc(F)cc5)CC4)cc3)c2cc1OC,–,15.2 µM (active)
Nc1ccn([C@@H]2O[C@H](CO)[C@@H](O)C2(F)F)c(=O)n1,–,0.136 µM (active)
C[C@@H]1CCO[C@H]2Cn3cc(C(=O)NCc4ccc(F)cc4F)c(=O)c(O)c3C(=O)N12,–,0.0015 µM (active)
CC[C@@]1(O)C(=O)OCc2c1cc1n(c2=O)Cc2c-1nc1ccccc1c2/C=N/OC(C)(C)C,–,0.0108 µM (active)
O=C1c2c(O)ccc(O)c2C(=O)c2c(NCCNCCO)ccc(NCCNCCO)c21,–,0.541 µM (active)
O=C(O)c1cc(O)c2c(c1)[C@H]([C@H]1c3cc(C(=O)O)cc(O)c3C(=O)c3c(O[C@@H]4O[C@H](CO)[C@@H](O)[C@H](O)[C@H]4O)cccc31)c1cccc(O[C@@H]3O[C@H](CO)[C@@H](O)[C@H](O)[C@H]3O)c1C2=O,–,7.44 µM (active)
COc1c(OCCCN2CCOCC2)ccc2c3n(c(=NC(=O)c4cnc(N)nc4)nc12)CCN3,-8.49% [at 11.2 µM],–
CCCCN=C(N)N=C(N)N,0.705%,–
CC(=O)[C@]1(O)Cc2c(O)c3c(c(O)c2[C@@H](O[C@H]2C[C@H](N)[C@H](O)[C@H](C)O2)C1)C(=O)c1ccccc1C3=O,–,2.15 µM (active)
Cc1nnc2n1-c1sc(CCc3ccc(CC(C)C)cc3)cc1C(c1ccccc1Cl)=NC2C (configuration not stated),–,24.1 µM (active)
COc1ccc(Cc2nccc3cc(OC)c(OC)cc23)cc1OC,–,3.04 µM (active)
COc1ccc2cc3[n+](cc2c1OC)CCc1cc2c(cc1-3)OCO2,–,8.57 µM (active)
C[C@@H](c1nc(-c2ccc(C#N)cc2)cs1)[C@](O)(Cn1cncn1)c1cc(F)ccc1F,–,2.15 µM (active)
CC(C)(C)C(=O)OCOP(=O)(COCCn1cnc2c(N)ncnc21)OCOC(=O)C(C)(C)C,–,0.0429 µM (active)
Cc1c(N)nc(C(CC(N)=O)NCC(N)C(N)=O)nc1C(=O)NC(C(=O)NC(C)C(O)C(C)C(=O)NC(C(=O)NCCc1nc(-c2nc(C(=O)NCCCN[C@@H](C)c3ccccc3)cs2)cs1)C(C)O)C(O[C@@H]1O[C@@H](CO)[C@@H](O)[C@H](O)[C@@H]1O[C@H]1O[C@H](CO)[C@@H](O)[C@H](OC(N)=O)[C@@H]1O)c1cnc[nH]1 (some centres not stated),–,0.764 µM (active)
CCCCCCCCCCCCCC[n+]1ccc(C)cc1,–,1.71 µM (active)
CCCCCCOC(=O)NC(=N)c1ccc(NCc2nc3cc(C(=O)N(CCC(=O)OCC)c4ccccn4)ccc3n2C)cc1,–,27.1 µM (active)
O=C(Nc1ccc([N+](=O)[O-])cc1Cl)c1cc(Cl)ccc1O,–,0.607 µM (active)
CC(C)C(=O)Oc1ccc(CO)cc1[C@H](CCN(C(C)C)C(C)C)c1ccccc1,–,21.5 µM (active)
COc1ccc2cc1Oc1ccc(cc1)C[C@H]1c3c(cc4c(c3Oc3cc5c(cc3OC)CCN(C)[C@@H]5C2)OCO4)CCN1C,–,21.5 µM (active)
